KCNQ2 block: KCNQ2 (rat) channel inhibition; O88943; CHO-K1 KCNQ2, FluxOR thallium flux, 20 min; active compounds read low; B-score at 10 µM; 1.1% of 310,000 active; AID 2156;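 active means fluorescence ratio B-score at most minus 3 library SDs, with starting brightness B-score within 2 library SDs, cut at about -5.5 in these data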
Target sequence (O88943 whole entry, looked up): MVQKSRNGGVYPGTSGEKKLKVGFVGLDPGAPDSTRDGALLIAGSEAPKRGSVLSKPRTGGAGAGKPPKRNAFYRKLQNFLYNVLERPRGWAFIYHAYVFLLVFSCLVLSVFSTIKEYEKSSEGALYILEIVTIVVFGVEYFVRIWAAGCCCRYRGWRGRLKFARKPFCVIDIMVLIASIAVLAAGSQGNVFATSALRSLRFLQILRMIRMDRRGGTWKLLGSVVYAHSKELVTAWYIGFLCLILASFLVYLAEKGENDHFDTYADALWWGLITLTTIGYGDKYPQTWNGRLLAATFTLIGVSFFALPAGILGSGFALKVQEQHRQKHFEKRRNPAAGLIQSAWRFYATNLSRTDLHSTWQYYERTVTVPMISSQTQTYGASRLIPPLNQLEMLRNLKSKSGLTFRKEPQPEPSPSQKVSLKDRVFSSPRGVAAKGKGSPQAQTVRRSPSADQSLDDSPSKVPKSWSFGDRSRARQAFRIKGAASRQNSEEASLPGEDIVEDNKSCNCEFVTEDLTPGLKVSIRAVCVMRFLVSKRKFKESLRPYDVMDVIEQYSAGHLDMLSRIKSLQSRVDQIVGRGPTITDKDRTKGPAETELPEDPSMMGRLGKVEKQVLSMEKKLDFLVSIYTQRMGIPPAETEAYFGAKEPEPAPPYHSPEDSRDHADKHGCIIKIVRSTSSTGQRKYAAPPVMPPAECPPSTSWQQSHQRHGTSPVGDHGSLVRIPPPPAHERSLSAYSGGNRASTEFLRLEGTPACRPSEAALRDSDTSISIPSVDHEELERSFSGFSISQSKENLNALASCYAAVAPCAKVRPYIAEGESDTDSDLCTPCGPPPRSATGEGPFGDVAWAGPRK
KCNQ2 pot: KCNQ2 (rat) channel potentiation; CHO-K1 KCNQ2, FluxOR thallium flux fluorescence; active compounds read high; B-score at 10 µM; 0.54% of 310,000 active;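 active means fluorescence ratio B-score at least 3 SD of library B-scores, with initial fluorescence B-score within 3 of them, cut at about 5.3 in these data; same plate scores as AID 2156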;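 further: B-score of peak minus minimum over baseline fluorescence ratio after K+ and Tl+ stimulus; positive B-score means potentiation of KCNQ2 with more thallium influx and brighter signal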
Numbers without * were called inactive; i = inactive; x = no result given. Only some compounds are listed: those with a hit (about 1.6% of all), similar ones and a draw of the others.

SMILES | KCNQ2 block | KCNQ2 pot
CN(C)CCCN(C(=O)c1ccc(S(=O)(=O)N(C)C)cc1)c1nc2ccc(F)cc2s1 | i | 0.62
C=CCn1c(=O)c(C(=O)Nc2cccnc2)c(O)c2ccccc21 | i | x
C=CCOc1c(Br)cc(/C=N/O)cc1OCC | i | x
Cc1cc(/C=N\NC(=O)CC(=O)NC2CCCCC2)c(C)n1-c1cccc(Cl)c1Cl | i | 4.7
O=C(NN1C(=O)/C(=C/c2ccc(O)c(O)c2)SC1=S)c1ccccc1 | i | x
COc1ccc(C2CC(=O)c3cnc(Nc4cc(C)cc(C)c4)nc3C2)cc1 (configuration not stated) | -5.92* | -5.92
CCn1nc(C(=O)OC(C(=O)c2c[nH]c3ccccc23)c2ccccc2)c2ccccc2c1=O (configuration not stated) | -8.04* | -8.04
COC(=O)Cc1c(C)nc2nc(-c3cccnc3)[nH]n2c1=O | i | x
COc1ccc(CCNC(=O)c2ccc(CN3CCOCC3)cc2)cc1 | i | 1.91
Cc1cc(NC(=O)c2ccc(N3C(=O)CCC3=O)cc2)no1 | i | 0.17
CC(C)C1=NN(C(=O)c2ccccc2)C(O)(C(C)(C)C)C1 (configuration not stated) | i | 7.11*
O=C(N/N=C\c1ccco1)Nc1cccc(Cl)c1 | i | 5.95*
O=C(Nc1cccc(Cl)c1)c1cnn2cccnc12 | i | x
N#C/C(=C\C=C\c1ccccc1)C(=O)NCc1cccnc1 | i | 1.22
CCOC(=O)Cc1csc(NC(=O)c2ccc(C)cc2)n1 | i | 1.65
COc1cc2nc(Nc3ccc(C)c(C)c3)nc(N)c2cc1OC | i | x
CCOc1ccccc1NC(=O)c1cccc2c1C(=O)N(C1CCCCC1)C2 | -6.33* | -6.33
Cc1cccc2c1-c1sc(C(=O)NCCCN3CCCC(C)C3)cc1CO2 (configuration not stated) | i | x
CS(=O)(=O)N(CC(=O)Nc1cccc([N+](=O)[O-])c1)c1ccccc1 | i | 1.12
O=C(CSc1nnc(Cc2ccccc2)o1)Nc1ccc(Br)cn1 | i | x
O=S(=O)(Nc1nc2c(s1)CCCC2)c1ccc2ccccc2c1 | i | 0.15
CCCN1Cc2cccc(C(=O)NCc3ccc(C)cc3)c2C1=O | i | x
O=C(COc1ccccc1Cl)Nc1ccccc1C(=O)N1CCCCC1 | -5.99* | -5.99
CCC(c1nnnn1C(C)(C)C)N(Cc1cccs1)Cc1cc2cc(C)c(C)cc2n2nnnc12 (configuration not stated) | -5.9* | -5.9
COc1ccccc1OCCNC(=O)C1CCN(C(C)=O)CC1 | i | 0.17
SMILES | KCNQ2 block | KCNQ2 pot
Cc1noc(C)c1COc1cccc(C(=O)OCC(=O)NCCN2C(=O)CSC2=O)c1 | i | 8.35*
CCn1c(COc2ccc(C)cc2)nnc1SCC(=O)NNC(=O)c1ccc(OC)cc1 | i | 2.77
Cc1c(C(=O)N(Cc2nccn2C)C(C)C)oc2c(F)cccc12 | i | 0.43
COc1ccc(-c2nc(CS(=O)(=O)CC(=O)NCc3ccccc3Br)c(C)o2)cc1 | -7.75* | -7.75
O=C(COC(=O)C1CCC(=O)N1)Nc1cc(Cl)ccc1Cl (configuration not stated) | i | 0.31
COc1cccc(C(=O)O/N=C(\N)c2ccc(C)cc2)c1 | i | x
Cc1cc(C)c(S(=O)(=O)c2cccc(Cl)c2)c(Cl)n1 | i | x
CC(NC(=O)Cc1ccc(S(=O)(=O)N2CCOCC2)s1)c1ccc(Cl)cc1Cl (configuration not stated) | i | 2.54
COc1cc(S(=O)(=O)N2CCN(Cc3ccccc3)CC2)ccc1Br | i | x
CCn1c2c(c(=N)c3c1CCC3)CCCC2 | i | 0.8
COc1ccc(-c2cc(C)no2)cc1S(=O)(=O)N(C)c1ccc(C)c(C)c1 | i | x
C=CCOC(=O)/C(=C\c1cccc2ccccc12)NC(=O)c1ccccc1 | -5.78* | -5.78
COc1ccc(CNC(=O)Nc2cccs2)cc1OC | i | 1.92
O=c1c2c(-c3cccs3)csc2[nH]c(=S)n1-c1ccccc1 | i | 1.28
Cc1nn(Cc2ccccc2)c(Cl)c1C(=O)OC(C)C#N (configuration not stated) | i | x
COc1cccc(OCc2cc(C3Nc4ccccc4C(=O)N3Cc3ccco3)ccc2OC)c1 (configuration not stated) | -5.87* | -5.87
COC(=O)C1CCN(c2c([N+](=O)[O-])cc(C(F)(F)F)cc2[N+](=O)[O-])CC1 | i | x
Cc1c(OCC(=O)N[C@@H](Cc2ccccc2)C(=O)O)ccc2c1oc(=O)c1ccccc12 | i | x
COC(=O)CNC(=O)c1cccc(Cl)c1 | i | x
CNCc1c(C)nn(-c2ccccc2)c1C | i | 10.3*
CCc1ccc(-n2nc3ccc(NC(=O)c4ccc5c(c4)OCO5)cc3n2)cc1 | i | x
Cc1cccc(-c2nc(NCCCN3CCOCC3)c3ccccc3n2)c1 | -5.92* | -5.92
Cc1nn(Cc2ccc(Cl)cc2)c(=O)n1N(C)c1ncc(C(F)(F)F)cc1Cl | i | x
O=C(NCCCN1CCOCC1)c1ccccc1N1C(=O)[C@@H]2Cc3c([nH]c4ccccc34)C(c3ccc(F)cc3)N2C1=O (some centres not stated) | -7.07* | -7.07
CCN(CC)CCCN(C(=O)c1ccccc1C)c1nc(-c2ccc(OC)cc2)cs1 | i | 0.81
SMILES | KCNQ2 block | KCNQ2 pot
COc1ccc(OCC(=O)N2CCN(c3cccc(C(F)(F)F)c3)CC2)cc1 | i | x
Cc1cccc(N=Nc2ccc(O)c3ncccc23)c1 | i | 6.93*
COc1ccc(-c2cc(C(=O)N3CCN(c4ccccc4F)CC3)c3ccccc3n2)c(OC)c1 | -7.98* | -7.98
CCn1nc(NS(=O)(=O)c2ccccc2)c2cc3ccccc3nc21 | i | 0.05
COc1ccc(CCN(Cc2cc3cc(C)c(C)cc3nc2Cl)C(=O)C2CC2)cc1 | -6.45* | -6.45
C/C(=N\Nc1nc2ccccc2[nH]1)c1ccccn1 | i | 2.1
CCN1CCN(S(=O)(=O)c2ccc(Cl)c(C(=O)Nc3ccccc3N3CCCCC3)c2)CC1 | -5.58* | -5.58
O=C(CCN1CCC(c2ccccc2)C1)c1ccc2c(c1)OCCO2 (configuration not stated) | -6.16* | -6.16
COc1ccccc1CCNC(=O)c1ccc(Br)s1 | -6.34* | -6.34
CC1=CC(C)(C)N(C(=O)CSc2nnc(N)s2)c2cc(C)c(C)cc21 | i | 1.01
CC1CCN(C(=O)c2ccccc2SCC(=O)NCC2CCCCC2)CC1 | -6.01* | -6.01
Cc1ccc(S(=O)(=O)Nc2cccc3ncccc23)cc1 | i | x
CCc1ccc2[nH]c(=O)c(C(c3nnnn3Cc3ccc(OC)cc3)N3CCOCC3)cc2c1 (configuration not stated) | i | x
COc1ccccc1C1c2ccc3ccccc3c2Oc2ncn(CCN(C)C)c(=N)c21 (configuration not stated) | i | x
CCC(C)(C)NC(=O)CN(Cc1cccs1)C(=O)CNS(=O)(=O)c1ccc(C)cc1 | i | x

Assay outcomes as filed in PubChem BioAssay.
